Compounds without any hit were thinned out: in the full panel of roughly 83,000, 20% have a hit.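 The endpoint reported here, percent growth, reads 100 for growth as untreated, 0 for no net growth and -100 for all cells dead.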 Values without a mark were called inactive. The source made the active and inactive calls. How the source made its calls: active means growth percent below 10; inactive means the rest.

The test has as its system A549/ATCC NSCLC. The test can be described thus: NCI-60 one-dose screen, 48 h (100 = growth as untreated, 0 = no growth, -100 = all killed). As to conditions: 10 µM unless noted.
Consider `CCCn1c(NC(=O)c2cccc(C(N)=O)c2)nc2ccc(CN3CCCCC3)cc21`, for which the growth is 99.8%.

Turning to `Fc1ccc(Nc2nnc(-c3c[nH]c4ccccc34)o2)cc1`, the growth is 77.5%.

On to `CC1=C(C(=O)OC(C)C)C(c2ccc(O)cc2)NC(=O)N1` (stereo not drawn), for which the growth is 101%.

Consider `COc1ccc(NC(=O)Cn2c(/C=C/c3ccc([N+](=O)[O-])cc3)nc3ccccc3c2=O)cc1`, for which the growth is 75.9%.

As to `O=C(c1ccc(O)cc1)C1[C@H](c2ccc(Cl)cc2)[C@@H](c2ccccc2)NC12C(=O)Nc1ccccc12` (stereo partly drawn), the growth is 14.4%.

Consider `O=c1ccc(Cn2c(C(F)(F)F)cc3c(Cl)ncnc32)c[nH]1`, for which the growth was 105%.

For `O=C(CSc1nc2c(c(=O)[nH]1)CCCC2)Nc1ccccc1C(=O)O`, the growth is 103%.

Regarding `COc1ccc2[nH]c(O)c(N=Nc3nc(-c4ccc(C#N)cc4)cs3)c2c1`, the growth is 51.8%.

Turning to `COc1ccc(-c2nc3ccc(-c4nnc(SCC(=O)Nc5ccc(/C(C)=N\O)cc5)o4)cc3[nH]2)cc1`, the growth was 74.2%.

With `Cc1ccc(C2CC(c3ccc(NC(=O)Nc4ccccc4)cc3)=NN2c2ccc(S(C)(=O)=O)cc2)cc1` (stereo not drawn), the growth is 4.89% (active).

As to `CN1CCN(C(=O)Oc2cc3c(c4ccccc24)[C@H](CCl)CN3C(=O)c2cc3cc(OCCCN4CCC4)ccc3[nH]2)[C@H]2CSSC[C@H]21`, the growth is 4% (active).

In the case of `Cc1ccc(N=Nc2c(N)nn3c(-c4cc5ccccc5oc4=O)ccnc23)cc1`, the growth was 45.1%.

As for `C[C@@H]1[C@H]2C[C@@H](C[C@H]1NCc1nc3ccccc3n1C1CCCCCC1)C2(C)C`, the growth is 71.8%.

For the origin of these results see PubChem BioAssay (NCI).
